# From PubChem BioAssay AID1259313 (Sanford-Burnham Center for Chemical Genomics, 2017)
# In all, about 340,000 compounds went through this assay and about 8,500 (2.5%) were called active. The full list was thinned out, with actives kept by preference. Values without a mark were called inactive.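 How the source made its calls: active means melting temperature shift of at least 10% of the positive control shift, at one fixed dose; inactive means the rest.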
# Tested on: Glutamate receptor ionotropic, NMDA 3A (GRIN3A) ligand-binding domain
# Assay: binders of NR3A ligand-binding domain, primary screen, biophysical, differential scanning fluorimetry, uHTS (AID 1259313)
# Details: NR3A LBD differential scanning fluorimetry, at 25 µM, active compounds read high, 0% = protein alone, 100% = glycine-bound protein
row,Compound,Tm shift relative to glycine control
1,COc1ccc(NC(=O)Nc2cccc3cccnc23)cc1,12.4% (active)
2,COc1cc(NC(=O)c2cccs2)ccc1NC(=O)c1ccccc1Cl,11.9% (active)
3,Cc1nc(N)nc(SCc2ccc([N+](=O)[O-])cc2)c1N,1.88%
4,COc1ccc(NS(=O)(=O)c2ccc(C)c(C(=O)NNC(=O)c3csc(N4CCOCC4)n3)c2)cc1,0.91%
5,O=C(Cc1c[nH]c2ccccc12)N/N=C/c1cccc(F)c1,-4.78%
6,FC(F)(F)c1cccc(NC(=S)Nc2cccc(Cl)c2)c1,15.7% (active)
7,CCOc1cc(CNn2c(C)nnc2SCC(=O)NC(C)(C)C)ccc1OCC(=O)NC(C)(C)C,-4.76%
8,Cc1cc2c(cc1C)NC1(C[C@H]3CCC(=O)N4CC[C@@H](C1)[C@@H]34)C(=NC(C)(C)CC(C)(C)C)N2 (some centres undefined),-6.03%
9,O=S(=O)(Nc1n[nH]c(C(F)(F)F)n1)c1ccccc1,-16.9%
10,O=C(O)CSc1ccc(S(=O)(=O)N2CCCC2)cn1,0.42%
11,CC1C(=O)Nc2ccc(S(=O)(=O)N3CCN(c4ccccc4F)CC3)cc2NC1=O (centres undefined),0.26%
12,CCC(C(=O)OCC(=O)Nc1ccccc1-c1ccccc1)c1ccccc1 (centres undefined),-2.7%
13,CCOC(=O)Cc1ncccc1C(=O)Nc1ccc(OC)cc1,-0.6%
14,CCOC(=O)N1CCN(C(=O)CN(C2CCCCC2)S(C)(=O)=O)CC1,-2.35%
15,COC(=O)C1=C(C)NC2=C(C(=O)c3ccccc32)C1c1ccc(-c2ccc(C(=O)O)cc2)o1 (centres undefined),30% (active)
16,COc1cc(OC)c(OC)cc1CN1CCN(C(=O)c2cccc3ccccc23)CC1,-1.19%
17,CCOC(=O)C1CCN(CC(=O)Nc2ccc(OC)c(S(=O)(=O)N3CCCCC3)c2)CC1,0.25%
18,CCOC(=O)C1=CN(Cc2ccc(Br)cc2)S(=O)(=O)NC1C (centres undefined),-0.08%
19,O=C(c1ccc(F)cc1)c1c[nH]c(C(=O)NCc2cccnc2)c1,-1.06%
20,CCC(CC)NC(=O)/C=C/c1cccc([N+](=O)[O-])c1,-1.15%

row,Compound,Tm shift relative to glycine control
1,Cn1c(SCC(=O)Nc2cccc(NC(=O)c3cccs3)c2)nnc1-c1ccncc1,2.57%
2,O=c1[nH]cnc(O)c1C(c1ccc(F)cc1)c1c(O)nc[nH]c1=O,0.87%
3,O=C(Nc1ccc(S(=O)(=O)N2CCOCC2)cc1)c1ccc2ncsc2c1,23.1% (active)
4,COc1ccc(N2CCN(C(=O)c3ccccc3NC(=O)C3=C(C)OCCS3)CC2)cc1,-0.18%
5,Cn1c(Nc2cccc(Cl)c2)nc2ccccc21,8.46%
6,COc1ccc2nc(Nc3nc(-c4ccncc4)cs3)sc2c1,23.1% (active)
7,O=C(CSCc1ccc([N+](=O)[O-])cc1)NCCSCc1ccccc1,1.53%
8,C=CCn1c(=NC(=O)c2cccs2)sc2cc(NC(C)=O)ccc21,2.65%
9,CC1CCCN(C(=O)c2cc(-c3ccco3)nc3ccccc23)C1 (centres undefined),1.06%
10,COc1ccc(C(C(O)C(=O)c2c[nH]c3ccccc23)N2CCN(c3ccccc3)CC2)cc1 (centres undefined),-1.26%
11,CC(=O)Nc1ccc(C(=O)/C=C/c2ccc[nH]2)cc1,19.4% (active)
12,CCCN(CCC)S(=O)(=O)c1cc2c(cc1Br)CCN2C(=O)CC,-0.99%
13,COCCN1C2=C(COC(C)(C)C2)C(=S)NC1c1ccccc1 (centres undefined),-0.64%
14,Cc1cccc(NC(=S)N2CCC(C(=O)c3ccc(F)cc3)CC2)c1,-1.17%
15,CC(C)Oc1ccc(CC(=O)NNC(=S)Nc2ccc(Br)cc2)cc1,-3.79%
16,C=CCn1c(=NC(=O)c2ccc(S(=O)(=O)N3CCCC3)cc2)sc2cc(NC(C)=O)ccc21,18.6% (active)
17,O=C(NNC(=O)c1ccc2ccccc2c1)c1ccc(Cl)cc1,-1.56%
18,Oc1ccccc1-c1cc(-c2ccc(Cl)cc2)n[nH]1,31% (active)
19,Cc1cc(Nc2cccc(C)c2C)n2ncnc2n1,1.12%
20,Cc1ccc(C(=O)Nc2ccccc2-c2ccccc2)cc1S(=O)(=O)Nc1ccccc1,9.58%

row,Compound,Tm shift relative to glycine control
1,COc1cc(C(=O)NCC(=O)N2CC=C(c3ccccc3)CC2)cc(OC)c1OC,0.85%
2,COC(=O)C1NN=C(C(=O)c2ccc(Br)cc2)C1c1cccc(Br)c1 (centres undefined),-3.88%
3,Cc1ccc(S(=O)(=O)N2CCN(CC(=O)N/N=C/c3cc([N+](=O)[O-])ccc3Cl)CC2)cc1,19.9% (active)
4,CCOc1cnc(C(=O)NNC(=O)c2ccccc2Br)o1,-1.85%
5,CC(C)Cn1c(N)c(C(=O)NCc2cccs2)c2nc3ccccc3nc21,19.1% (active)
6,O=C(/C=C/c1ccc(Cl)cc1)Nc1ccc(Br)cn1,0.46%
7,CCOc1ccc(N=C2SC(C(=O)O)CC(=O)N2C)cc1 (centres undefined),1.77%
8,CCCNC(=O)c1ccccc1NC(=O)CSCc1ccc(OC)cc1,12.7% (active)
9,O=C(COC(=O)COc1ccccc1F)Nc1cccc(S(=O)(=O)N2CCCCC2)c1,-3.69%
10,COc1ccccc1C(=O)NC(CCSC)C(=O)N1CCN(C/C=C/c2ccccc2)CC1 (centres undefined),2.33%
11,Cc1cccc([C@@H]2[C@@H]3C(=O)N(Cc4ccccc4)C(=O)[C@@H]3[C@]3(C)C(=O)N(c4ccc(Br)cc4)C(=O)N23)c1,-3.72%
12,CCCCSc1nc2c(c(=O)n1CC)SC(C)C2 (centres undefined),-2.48%
13,C=CCc1cccc2cc(C(=O)NC3CCCC3)c(=O)oc12,-0.75%
14,COc1cccc(OC)c1C(=O)Nc1sc2c(c1C(N)=O)CCCC2,-0.3%
15,Cc1ccc(NC(=O)Cn2c(=O)n(CCC(=O)NC3CCN(Cc4ccccc4)CC3)c(=O)c3ccccc32)cc1,0.79%
16,COc1ccccc1S(=O)(=O)c1c(C)cc(C)[nH]c1=O,-0.69%
17,CC(C)C(C(=O)NCc1ccco1)N(CC1CCCO1)C(=O)CNS(=O)(=O)c1ccc(F)cc1 (centres undefined),0.85%
18,O=C(NCCOc1ccccc1Cl)C(=O)Nc1ccccc1,-4.63%
19,O=C(N/N=C/c1ccc(OCC2COCCO2)cc1)c1ccc(Br)cc1 (centres undefined),8.82%
